hgDAF-12 ag – H. glycines DAF-12 receptor agonists, primary screen, cell-based, luminescence, HEK293, GAL4 fusion, UAS-luciferase | Nuclear hormone receptor DAF-12 (Heterodera glycines), GAL4 fusion | HEK293 GAL4-hgDAF12 UAS-luciferase reporter, agonist luminescence; normalized to butyrate control | activation, % at 6.8 µM | 370,000 tested, 1.8% active;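 active means activation above a cutoff set at the mean of all screened compounds plus 3 SD, cut at about 10% in these data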;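 further: 0% = DMSO wells and 100% = sodium butyrate wells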
ssDAF-12 act – S. stercoralis DAF-12 nuclear receptor activators, primary screen, cell-based, luminescence, HEK293, GRIP1 co-expression, lit1-tk-luc; Nuclear hormone receptor DAF-12 (Strongyloides stercoralis); HEK293 ssDAF-12/GRIP1 lit1-tk-luc reporter; % of 3 µM dafachronic acid response; activation, % at 6.8 µM; 370,000 tested, 1% active; AID 652126, 2013;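 active means activation above the mean over all tested compounds plus 3 SD, cut at about 0.9% in these data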;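 further: 0% = DMSO-only wells and 100% = 3 µM delta7-dafachronic acid wells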
DAX1 inh-1 – DAX1 (NR0B1) inhibitors on StAR promoter, primary screen, cell-based, luminescence, SF-1 (NR5A1), full-length DAX-1; HEK293T StAR-luciferase reporter, SF-1/DAX-1 repression relief; inhibition, % at 6.8 µM; 370,000 tested, 1.1% active; AID 652010, 2013;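 active means inhibition above the mean over all tested compounds plus 3 SD, cut at about 3.6% in these data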;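 further: 0% = DAX-1 cells with DMSO and 100% = cells lacking DAX-1 with DMSO; higher inhibition means more luminescence from relief of DAX-1 repression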
hcDAF12 agonist – H. contortus DAF-12 nuclear receptor activators, primary screen, cell-based, luminescence, HEK293, lit1-tk-luc reporter. HEK293 hcDAF-12 lit1-tk-luc reporter; 0% DMSO, 100% Δ7-dafachronic acid. activation, % at 6.8 µM. 370,000 tested, 1.4% active. AID 652067, 2013;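 active means activation above the mean of all tested compounds plus 3 SD, cut at about 5.5% in these data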;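 further: 100% = response to 3 µM Δ7-dafachronic acid high control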
DAX1 inh-2 – DAX1 (NR0B1) inhibitors, primary screen, cell-based, HEK293, Gal4-DAX1, luciferase luminescence; Nuclear receptor subfamily 0 group B member 1 (Homo sapiens), P51843; HEK293 Gal4-DAX1 luciferase reporter; inhibition, % at 6.75 µM; 340,000 tested, 0.99% active; AID 504766, 2011;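 active means inhibition above the mean over all tested compounds plus 3 SD, cut at about 4.2% in these data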;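 further: 0% = DAX1-transfected cells with DMSO and 100% = empty-vector control cells with DMSO; inhibition shows as a rise in luminescence from relieved DAX1 repression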
Target sequence (P51843 207-470 limits assumed): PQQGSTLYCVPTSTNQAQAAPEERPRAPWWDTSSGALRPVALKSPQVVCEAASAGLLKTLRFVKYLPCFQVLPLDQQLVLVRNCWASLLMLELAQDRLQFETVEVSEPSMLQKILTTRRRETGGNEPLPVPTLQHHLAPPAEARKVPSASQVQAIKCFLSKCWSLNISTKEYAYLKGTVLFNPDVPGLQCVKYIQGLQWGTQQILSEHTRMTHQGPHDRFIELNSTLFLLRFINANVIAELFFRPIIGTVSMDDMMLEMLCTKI
* = called active by the depositor; / = no result shown. Hits are enriched below; roughly 4.1% of the tested compounds scored in any of these assays.

SMILES	hgDAF-12 ag	ssDAF-12 act	DAX1 inh-1	hcDAF12 agonist	DAX1 inh-2
O=C1[C@@H]2Cc3c([nH]c4ccccc34)C(c3ccccc3)N2C(=O)CN1CCO (stereo partly specified)	4	-1	1	3	1
Cc1occc1C(=O)N/N=C/c1ccc(Br)s1	8	0	2	1	2
CC(=O)c1cc(-c2ccccc2S(=O)(=O)NC(C)(C)C)c(=O)n2c1CCC2	5	-1	-1	0	/
CCC(=O)Nc1ccc(-c2csc(NNC(C)=O)n2)cc1	2	0.9*	0	1	0
COc1ccc2[nH]cc(C(=O)CN3CCCC(C)C3)c2c1 (stereo unspecified)	3	-1	0	0	-1
CC(=O)N1CCc2c(sc(NC(=O)c3ccc([N+](=O)[O-])o3)c2C#N)C1	2	0	-1	2	0
O=C(CCNC(=O)c1ccccc1Cl)Nc1ccc(Br)c(C(F)(F)F)c1	0	19*	0	0	0
CC1(c2ccccn2)Nc2ccccc2-c2nc3ccccc3n21 (stereo unspecified)	11*	0	1	2	4.4*
CC[C@@H](CCCc1ccccc1OC)CCS(=O)(=O)C(C)(C)C	1	-2	-1	-1	/
CCOC(=O)N/N=C/c1cn(CCCOc2ccccc2)c2ccccc12	6	-1	0	-1	-2
O=C1NC(c2cccc([N+](=O)[O-])c2)=CCN1c1ccccc1O	4	2.3*	0	1	1
COC(=O)[C@]12C[C@H](CC(=O)N3CCN(C(=O)c4ccco4)CC3)C(=O)N(CCc3ccc(OC)c(OC)c3)C1=C[C@H](C(C)C)O[C@@H]2C1CC1	0	-1	-1	-2	/
O=C(Nc1ccc(OC(F)(F)F)cc1)c1cnccn1	9	0	1	2	6.4*
COc1ccc(Cc2c(-c3ccc(F)cc3)nc3c4ccccc4ccn23)c(C)c1	3	1	1	6.0*	/
Cn1c2ccccc2c2nnc(NN)nc21	2	0	1	5.7*	1
CSc1nccc(N/N=C/c2ccccc2)n1	11*	0	0	2	5.1*
CCCC1CCC(c2nc(-c3cccnc3)no2)CC1 (stereo unspecified)	0	-1	1	0	4.7*
CCCc1[nH][nH]c(=O)c1C(c1cccc(Cl)c1)C(C#N)C#N (stereo unspecified)	0	-1	1	-2	4.5*
CCC(C)C(NC(N)=O)C(=O)Nc1ccc(C(=O)OC)cc1 (stereo unspecified)	4	-1	1	-1	4.4*
COc1ccccc1/C=C/C1(C(=O)NC2CCCC2)CC(=O)N1c1ccccc1 (stereo unspecified)	0	-2	-1	-2	4.9*
c1ccc(C2Nc3ccccc3-c3nc4ccccc4n32)cc1 (stereo unspecified)	11*	0	2	1	3
O=c1oc2ccccc2cc1NCc1ccccc1O	9	0	1	2	4.2*
CCN1CCN(C(=O)c2cc3c(s2)-c2c(C)cccc2OC3)CC1	/	/	/	/	5.9*
COc1ccc(N2CCN(C3CCCN(S(=O)(=O)c4ccccc4)C3)CC2)cc1 (stereo unspecified)	-3	-1	-1	-1	0
CC(=O)N1CCc2c(sc(NC(=O)C3CC3)c2-c2nc3ccccc3s2)C1	1	-1	-3	-1	1
C#CCNc1cccc2c1S(=O)(=O)N[C@H](C)CO2	-1	-1	1	3	/
Cc1ccc(NC(=O)C2CCN(c3nnc(-n4cccc4)s3)CC2)c(C)c1	0	-1	0	-1	/
COc1ccc(N/C(C)=C/C(=S)Nc2ccccc2)cc1	19*	0	1	10*	-1
O=C(CSc1nc2ncccc2[nH]1)NCc1ccccc1	0	-1	-1	-2	4.7*
